Consider 32 compounds from PubChem BioAssay AID590 (National Center for Advancing Translational Sciences (NCATS), 2007).

Out of some 59,000 compounds screened, about 6,500 (11%) were called active. Inconclusive results (about 15%) are left out. No stated cut-off is given here; in the data, active means max dye-equivalent concentration above about 10 nM; inconclusive means mostly about 1.1 nM to 9.6 nM; inactive means weaker than that. Many of the other results were omitted from the sample, so actives are more common in it than they were.

The test in a line: qHTS Assay for Spectroscopic Profiling in A350 Spectral Region. Particulars: Compound autofluorescence, 340/450 nm, Alexa 350 dye-equivalents; stronger effect = higher value. From the text:
NIH Molecular Libraries Screening Centers Network [MLSCN]
NIH Chemical Genomics Center [NCGC]
Occasionally, the artifactual effect may originate from the compounds own spectral or other biophysical properties which generally tend to track its assay concentration. Pre-screening/profiling the library with respect to the compounds spectral properties should help one exclude false positives early on. While the most informative fluorescent profiling data set is obtained by performing a full excitation and emission scan of each well by using a monochromator-based plate reader, such an approach is practical only on a very limited scale as scanning each well requires long time. An alternative approach, applied here, is to perform plate reader scans using selected excitation and emission wavelength pairs to generate a multidimensional relational database that correlates compound concentration and the respective relative fluorescence intensity at a given wavelength set. A standard curve of Alexa 350 (A 350) present on each plate as six-point concentration series, was used to compute a normalized fluorescence response, termed dye-equivalent concentration, for each compound at each concentration.
NCGC Assay Protocol Summary:
100 mM Tris buffer, pH 8.0
The wells in columns 1 through 4 of a Kalypsys polypropylene 1536-well compound plate were filled with standard solutions of fluorophore corresponding to the spectral region of interest. Solutions of A 350 were placed in the following wells: I1, J1: 3 mM, I2, J2: 300 uM, I3, J3: 30 uM, I4, J4: zero (DMSO), K1, L1: 3 uM, K2, L2: […], K3, L3: 300 nM, K4, L4: zero (DMSO).
Six uL of buffer were dispensed to 1536-well Greiner black plates. Compounds and dye standards (23 nL) were transferred via Kalypsys PinTool. The plates were incubated for 15 min at room temperature, and then read on ViewLux (Perkin-Elmer) High-throughput CCD imager using 340 nm and 450 nm excitation and emission filter set.
Keywords: NIH Roadmap, MLSCN, MLI, MLSMR, qHTS, NCGC, A350, A-350, Fluorescent Profiling.
On to `COc1cc2[nH]c(=S)n(CCN3CCCCC3C)c(=O)c2cc1OC` (configuration not stated), for which the max dye-equivalent concentration entry was “inactive”. As for `Cc1cccn2c(=O)c3cc(C#N)c(=NC(=O)c4cccnc4)n(CC4CCCO4)c3nc12` (configuration not stated), the max dye-equivalent concentration was 4000 nM (active).

For the compound `CCOC(=O)CSc1nnc(-c2ccncc2)o1`, the max dye-equivalent concentration entry is “inactive”. `CO[C@@H]1/C=C\O[C@]2(C)Oc3c(C)c(O)c4c(O)c(c(CN(C)C)c(O)c4c3C2=O)NC(=O)/C(C)=C\C=C[C@@H](C)[C@@H](O)[C@H](C)[C@@H](O)[C@H](C)[C@H](OC(C)=O)[C@@H]1C`: the max dye-equivalent concentration result was “inactive”. In the case of `COc1ccc(C2C(C(=O)Nc3ccccc3OC)=C(C)Nc3nnnn32)c(OC)c1` (configuration not stated) it was “inactive”; in that of `Cc1ccc2cc3cc(C(=O)N4CCCCCC4)oc3nc2c1`, 11 nM (active). Consider `CCCCC[C@H](O)CCCC(=O)O`, for which the max dye-equivalent concentration result was “inactive”.

With `CS(=O)(=O)N(CC(=O)N1CCN(Cc2ccc3c(c2)OCO3)CC1)c1ccc2c(c1)OCO2`, the max dye-equivalent concentration entry is “inactive”. As to `CCOC(=O)Cn1c2c(c(-c3ccccc3OC)cc1=O)CCCC2`, the max dye-equivalent concentration entry was “inactive”. As for `CC(=O)Nc1ccn(Cc2c(F)cccc2Cl)n1`, the max dye-equivalent concentration result was “inactive”. On to `CC1CCc2c(sc3c2C2=NS(=O)(=O)CCN2C=N3)C1` (configuration not stated), for which the max dye-equivalent concentration is 29 nM (active). Consider `Cn1c(=O)c(-c2ccccc2)nc2cnc(N3CCNCC3)nc21`, for which the max dye-equivalent concentration is 320 nM (active). In the case of `Cc1ccc(C(=O)OCC(=O)NCc2ccc3c(c2)OCO3)s1` it was “inactive”; in that of `Cc1cc2c(cc1C)NC1=C(N2)O[C@H](c2c[nH]c3ccc(COc4ccccc4)cc23)C1=O`, “inactive”; in that of `Cn1c(=O)[nH]c(=O)c2c1nc(N(CCO)Cc1ccccc1)n2Cc1ccccc1Cl`, “inactive”. In the case of `COC(=O)COc1ccc2oc(=O)cc(C)c2c1` it was 28 nM (active); in that of `O=C1c2ccccc2C(=O)C1c1ccccc1`, “inactive”. The entry for `CC(C)(C)NCC[C@@H](O)c1cc(C(F)(F)F)nc2c(C(F)(F)F)cccc12` is “inactive”; for `C=CCNC(=O)CCCC(=O)NCC=C` it is “inactive”. With `CCOC(=O)c1cc(-c2nnc(-c3cc(OC)c(OC)c(OC)c3)o2)c(C)nc1C`, the max dye-equivalent concentration was 18 nM (active). As to `Cc1nonc1OCCn1nnnc1N`, the max dye-equivalent concentration result is “inactive”.

Regarding `COC(=O)COc1ccc(S(=O)(=O)Nc2ccc(NC(C)=O)cc2)cc1`, the max dye-equivalent concentration entry is “inactive”.

Consider `COc1ccc(N2CCN(C(=O)CSc3ncnc4c3cnn4-c3ccc(OC)cc3)CC2)cc1`, for which the max dye-equivalent concentration result was “inactive”. Consider `CS(=O)(=O)N1CCC2(CC1)CN(c1ccncc1)C2`, for which the max dye-equivalent concentration result was “inactive”.

Turning to `CCC(c1nnnn1C1CCCC1)N(Cc1cccs1)Cc1cc2cccc(C)c2[nH]c1=O` (configuration not stated), the max dye-equivalent concentration entry was “inactive”. As for `CCn1c(SCC(=O)Nc2nccs2)nnc1-c1ccncc1`, the max dye-equivalent concentration result was “inactive”. Consider `CCOc1cc(C2C(C(=O)OC)=CN(C3CCCC3)C=C2C(=O)OC)cc(Br)c1O`, for which the max dye-equivalent concentration is 230 nM (active). The entry for `CC(C)OCCCNC(=O)CNC(=O)c1cccs1` is “inactive”. In the case of `CCCn1c(SCC(=O)Nc2cccc(C(=O)OCC)c2)nnc1-c1ccoc1C` it was “inactive”; in that of `Nc1ccc(SCCN2C(=O)c3ccccc3C2=O)cc1`, “inactive”. The entry for `Cc1ccc2cc(C#N)c(SCC(=O)NCC3CCCO3)nc2c1C` (configuration not stated) is “inactive”.

Turning to `CCOC(=O)N1CCN(CC(=O)Nc2cc(C)nn2-c2nc3ccccc3s2)CC1`, the max dye-equivalent concentration result was “inactive”.
